Experimental data published in PubChem BioAssay (EPA / NIEHS).
Calls of active or inactive are those of the source. The calls were made as follows: active = hit-call score of the fitted dose curve at least 0.9, where 1 is the maximum; inactive = score below 0.9.

Test: CCTE_Harrill_HTTr_Apoptosis_MCF7: CCTE's 6-hour Apoptosis Assessment for the High-Throughput Transcriptomics (HTTr) Platform, in MCF-7 cells cultured in DMEM + 10% fetal bovine serum, Harrill Lab (AID 2284011)
Summary of the method: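 High-content imaging of CellEvent Caspase 3/7 Green signal follows a six-hour exposure, with eight concentrations per chemical. MCF-7 cells grown in DMEM plus 10% fetal bovine serum; activity fitted in both directions against DMSO.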

Row | Compound | outcome
1 | OB(O)O | inactive
2 | C#CCOC(=O)[C@@H](C)Oc1ccc(Oc2ncc(Cl)cc2F)cc1 | inactive
3 | CCN(CC)C(=O)c1cccc(C)c1 | inactive
4 | CCCCCOC(=O)COc1cc(N2C(=O)C3=C(CCCC3)C2=O)c(F)cc1Cl | inactive
5 | CCCCC(CC)COC(=O)c1ccccc1C(=O)O (configuration not stated) | inactive
6 | COCCO | inactive
7 | Oc1ccc(C(c2ccc(O)cc2)C(Cl)(Cl)Cl)cc1 | inactive
8 | CCOC(=O)c1ccc(O)cc1 | inactive
9 | CCOC(=O)C(C)Oc1ccc(Oc2cnc3cc(Cl)ccc3n2)cc1 (configuration not stated) | inactive
10 | CCNc1nc(N)nc(Cl)n1 | inactive
11 | C#C[C@]1(O)CC[C@H]2[C@@H]3CCC4=CC(=O)CC[C@@H]4[C@H]3CC[C@@]21CC | inactive
12 | CCCOC(=O)NCCCN(C)C | inactive
13 | c1ccc(Nc2ccccc2)cc1 | inactive
14 | CCOC(=O)NCCOc1ccc(Oc2ccccc2)cc1 | inactive
15 | CCC(C)OC(=O)N1CCCCC1CCO (configuration not stated) | inactive
16 | COc1c(Cl)ccc(Cl)c1C(=O)O | inactive
17 | CCCN(CCC)c1c([N+](=O)[O-])cc(C(F)(F)F)c(N)c1[N+](=O)[O-] | inactive
18 | COC(=O)c1ccccc1C(=O)O | inactive
19 | O=C(O)c1ccccc1 | inactive
20 | COC(=O)c1ccc(I)cc1S(=O)(=O)NC(=O)Nc1nc(C)nc(OC)n1 | inactive
21 | CCC(O)=C1C(=O)CC(C(=O)O)CC1=O (configuration not stated) | inactive
22 | CCCCOC(=O)C(C)Oc1ccc(Oc2ccc(C(F)(F)F)cn2)cc1 (configuration not stated) | inactive
23 | CCCCOC(=O)[C@@H](C)Oc1ccc(Oc2ccc(C(F)(F)F)cn2)cc1 | inactive
24 | CCCCCCC(C)OC(=O)COc1nc(F)c(Cl)c(N)c1Cl (configuration not stated) | inactive
25 | CC(C)(C)[C@@H](O)[C@@H](Cc1ccc(Cl)cc1)n1cncn1 | inactive
26 | CCN(Cc1c(F)cccc1Cl)c1c([N+](=O)[O-])cc(C(F)(F)F)cc1[N+](=O)[O-] | inactive
27 | O=C(Nc1ccc([N+](=O)[O-])cc1Cl)c1cc(Cl)ccc1O | inactive
